# High-throughput results from PubChem.
# An excerpt weighted towards active compounds, which were near 1.5% of everything screened.
# Casp6 inh: inhibitors of human caspase-6 | P55212 | purified caspase-6, Z-VEID-R110 cleavage fluorescence | inhibition, % at 12.5 µM | 0.53% of 350,000 active | AID 686996;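 active = mean inhibition across replicates at least about 35%, with every replicate also reaching that limit, limit read from the data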;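 also: 0% = median of neutral control wells and 100% = no fluorescence left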
# NSD2 inh: inhibitors of human histone methyltransferase NSD2; O96028; AID 743445; NSD2 peptide methylation, AlphaScreen, 120 min; inhibition, % at 12.5 µM; 0.54% of 310,000 active; in the data active = inhibition above about 50%
# RAD52 anneal inh: RAD52 (human) annealing inhibition | AID 651710 | 0.46% of 360,000 active | P43351 | inhibition, % at 18.7 µM | recombinant RAD52 DNA annealing, FRET fluorescence;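 active = every replicate showing at least 50% inhibition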
# Target sequence (P43351 whole entry, looked up): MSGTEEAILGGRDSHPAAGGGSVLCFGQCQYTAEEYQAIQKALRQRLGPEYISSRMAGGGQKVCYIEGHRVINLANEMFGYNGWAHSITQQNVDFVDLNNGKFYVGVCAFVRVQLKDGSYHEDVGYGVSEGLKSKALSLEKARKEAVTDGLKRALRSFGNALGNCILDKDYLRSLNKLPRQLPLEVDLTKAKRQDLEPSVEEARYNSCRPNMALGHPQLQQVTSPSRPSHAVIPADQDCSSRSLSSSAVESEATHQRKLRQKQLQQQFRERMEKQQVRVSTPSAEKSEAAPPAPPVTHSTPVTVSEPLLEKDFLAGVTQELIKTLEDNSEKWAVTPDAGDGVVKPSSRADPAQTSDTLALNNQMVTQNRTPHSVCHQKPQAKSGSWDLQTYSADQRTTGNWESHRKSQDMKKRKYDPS
# MLL AF4-AF9 inh: MLL-AF4/AF9 protein interaction inhibition; P42568; AlphaScreen, biotin-AF4 peptide binding to FLAG-AF9; inhibition, % at 10 µM; 0.47% of 350,000 active; AID 651704;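 active = every replicate reaching a set inhibition limit, whatever the replicate mean, cut at about 25% in these data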;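 also: 0% = plate neutral control median and 100% = total signal loss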
# miR-122 sensor: miR-122 inhibition in Huh7 cells; activation (reporter increase), % at 12.5 µM; 0.3% of 340,000 active; AID 602342; Huh7 miR-122 Renilla luciferase sensor, 48 h; neutral wells = 0, positive control = 100;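 active = mean replicate activation score at least 90 and every replicate individually at or above 90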;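 also: higher luciferase means less miR-122 activity so hits act as miR-122 inhibitors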
# Active calls of the source: *; . = no result given; [ ] = dose if it differs, or a comment.
SMILES,Casp6 inh,NSD2 inh,RAD52 anneal inh,MLL AF4-AF9 inh,miR-122 sensor
CCCN1CCC2(CC1)CN(Cc1ccc3c(c1)OCO3)[C@H](CO)c1[nH]c3cc(OC)ccc3c12,-2,.,87*,30*,.
Cc1[nH][nH]c(=O)c1C(c1c(C)[nH][nH]c1=O)c1cn(Cc2ccc(Cl)c(Cl)c2)c2ccccc12,22,98*,-15,9,5
C[C@@H]1CCCCO[C@H](CN(C)Cc2ccccc2)[C@H](C)CN([C@@H](C)CO)C(=O)c2cc(NS(=O)(=O)c3ccc(Cl)cc3)ccc2O1,0,.,54*,10,-11[16.7 µM]
CCCn1c(NC(=O)c2cccc(C)c2C)nc2ccccc21,.,-4,.,.,118*
CC(C)OCCCNC(=O)CN1C(=O)COc2ccc(S(=O)(=O)N3CCCCCC3)cc21,37*,.,-9,-2,-7
C/C(=N\NC(=O)c1cc(-c2cccs2)nc2ccccc12)c1ccccn1,0,16,-27,1,151*
NCC[C@@H]1CC[C@@H](NC(=O)CCN2CCCCC2)[C@H](CO)O1,0,.,3,19,.
Cc1cccc(C2Nc3cccc4cccc(c34)N2)c1,2,5,-7,3,.
COc1ccc(S(=O)(=O)Nc2ccc3c(c2)C(=O)N([C@H](C)CO)C[C@@H](C)[C@@H](CN(C)C(=O)Nc2ccc(C(F)(F)F)cc2)OCCCC[C@@H](C)O3)cc1,0,.,-24,-5,-5[16.7 µM]
CN1c2ccc(C3=CCCCC3)cc2[C@@H]2[C@@H](CCN2C(=O)C2CCCCC2)[C@H]1CO,7,.,-1,25*,.
Cc1ccc(CNc2ccc(N3CCOCC3)cc2)s1,.,16,.,.,0
COc1ccc(S(=O)(=O)N2CCCCC2C)cc1 (configuration not stated),-2,-3,5,29*,9
CO[C@H]1CN(C)C(=O)c2cc(C#N)ccc2OC[C@H]2O[C@@H](CC[C@H]2OC)CCN(C)C(=O)[C@H]1C,15,.,-1,-8,.
NC(=O)[C@@H]1[C@H]2C(=O)O[C@H](c3ccccc3)[C@H](c3ccccc3)N2[C@H](c2ccc(OCCO)cc2)[C@@]12C(=O)Nc1ccccc12,0,.,11,10,.
Nc1ccc(Cc2ccc(N)c(C(=O)O)c2)cc1C(=O)O,44*,8,-20,-10,-1
CN(C)CC#Cc1ccc([C@@H]2[C@H](CO)N3CCCCN(C(=O)CN(C)C)C[C@@H]23)cc1,0,.,88*,8,2[16.7 µM]
CCn1nc([N+](=O)[O-])c(C(C#N)c2nc3ccccc3n2C)c(Cl)c1=O (configuration not stated),10,22,-2,4,-18
Cc1cc(OC(=O)c2ccccc2Cl)c([N+](=O)[O-])c(=O)[nH]1,3,.,-10,-15,-6
O=C(O)c1ccccc1N/N=C/c1cc(Br)cc(Br)c1O,2,5,-18,30*,10
CC(=O)N1CCCCN2[C@H](C1)[C@H](c1ccc(-c3ccc(C)cc3)cc1)[C@@H]2CO,0,.,-11,-1,-4[16.7 µM]
Oc1ccc(C=NNc2ccccn2)c(O)c1,.,1,1,42*,.
COc1cccc(NC(=O)N2[C@@H]3CNC[C@H]2C3c2ccc(-c3cccnc3)cc2)c1 (some centres not stated),0,.,0,1,.
COc1ccccc1NC(=O)c1ccccc1S(=O)(=O)c1ccc([N+](=O)[O-])cc1,40*,3,6,-4,-2
COc1ccccc1S(=O)(=O)N[C@@H]1C=C[C@@H](CC(=O)N2CCOCC2)O[C@H]1CO,53*,.,0,-5,.
CN1CCN(C(=O)C(=O)c2cn(CC(=O)N3CCOCC3)c3ccccc23)CC1,1,-2,13,1,-3
O=C(c1cccnc1)N1CC(=O)N2[C@H](C1)[C@H](c1ccc(-c3cccnc3)cc1)[C@@H]2CO,1,.,-11,32*,.
COc1ccc(S(=O)(=O)Nc2ccc3c(c2)C(=O)N([C@@H](C)CO)C[C@@H](C)[C@@H](CN(C)C(=O)C2CCCCC2)OCCCC[C@H](C)O3)cc1,0,.,0,2,0[16.7 µM]
COc1cccc(C(=O)Nc2nnc(-c3ccc(Cl)cc3)o2)c1,2,.,-13,10,-2
COc1ccc(N2CCN(C3CCCN(S(=O)(=O)c4ccc(C)cc4C)C3)CC2)cc1 (configuration not stated),.,23,-15,32*,14
C[C@H]1CN([C@@H](C)CO)C(=O)c2cc(C#CC3CCCCC3)cnc2O[C@@H]1CN(C)S(=O)(=O)c1cccc(F)c1,-2,.,17,32*,-27[16.7 µM]
